High-throughput results (PubChem)
The full list was thinned out, with hits kept by preference.
Tgondii IFNg = T. gondii growth inhibition under IFN-gamma | Toxoplasma gondii growth in IFN-gamma-treated host cells; active compounds read low | activity change, negative = inhibition, % (concentration not given with the values) | actives 3.8% (n = 69,000) | AID 1259416; in the data active = activity change below about -70%, passing the limit was not always enough;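 also: host cells are HeLa cells infected with Toxoplasma gondii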
Numbers without * were called inactive; ! = not confirmed by another sample.

COc1ccc(C2c3[nH]c4ccccc4c3CCN2C(=O)CCC2CCCC2)cc1 (stereo not given) was read as Tgondii IFNg -55.4.
Screening O=C(c1cn[nH]n1)N1CCCC(COc2cccc(F)c2)C1 (stereo not given) returned Tgondii IFNg -2.2.
COc1cccc(-c2nc(Cn3nnc(C(=O)Nc4cccc(Cl)c4)c3C)c(C)o2)c1OC was read as Tgondii IFNg -47.6.
Cc1ccc(-c2nc(Cn3nnc(C(=O)NCc4ccccc4)c3C)c(C)o2)cc1 was read as Tgondii IFNg -33.9.
Screening Cc1ccc(C)c(-c2nc(Cn3c(=O)c4c(C)cc(C)nc4n(Cc4ccco4)c3=O)c(C)o2)c1 returned Tgondii IFNg -6.1.
O=C(NCCc1csc(-c2cccc(F)c2)n1)c1ccc(F)cc1 was read as Tgondii IFNg -62.0.
Screening Cc1cc(Cl)ccc1OCC(=O)NCCOc1nc(N)nc(N(C)C)n1 returned Tgondii IFNg -38.2.
For O=C(Cn1ncc2c(N3CCCC3)ncnc21)Nc1ccc(F)cc1F the results were Tgondii IFNg 54.8.
CCOc1ccccc1OCCN[C@H](C)Cc1ccc(OC)c(S(N)(=O)=O)c1 was read as Tgondii IFNg 16.3.
For CCc1cnc(N2C[C@@H]3C[C@H](C(=O)N4CCOCC4)[C@@H](C2)O3)nc1 the results were Tgondii IFNg 90.9.
For Cc1ccc(C)c(NC(=O)c2ccc(Nc3nnc(C)c4ccccc34)cc2)c1 the results were Tgondii IFNg -88.1*.
Cc1cc2cc(NC(=O)CNC(=O)c3nc4ncccn4n3)cc(Cl)c2o1 was read as Tgondii IFNg 5.2.
For NC(=O)c1cccc(-c2cccc(C3CCCNC3)n2)c1 (stereo not given) the results were Tgondii IFNg 0.6.
For Cc1cccc(CN2CCc3onc(CO)c3C2)n1 the results were Tgondii IFNg 2.7.
For c1ccc(Cn2cccn2)c(CN2CCC(N3CCSCC3)CC2)c1 the results were Tgondii IFNg -4.1.
Screening O=C(NCc1ccc(Cl)cc1)c1c(O)c2ccccc2n(-c2ccccc2)c1=O returned Tgondii IFNg -124.4*.
`Cn1cc(-c2nccc(CCC(F)(F)F)n2)cn1` gave Tgondii IFNg -6.1.
Screening COc1ccc(Cn2c(Cc3nc(C)cs3)n[nH]c2=O)cc1 returned Tgondii IFNg 2.4.
`Cn1c(SCc2nc3ccccc3c(=O)[nH]2)nnc1-c1ccc2c(c1)OCO2` gave Tgondii IFNg 26.0.
Screening O=C(NCC1COc2ccccc2O1)Nc1csc2ccccc12 (stereo not given) returned Tgondii IFNg -90.2*.
Screening COc1ccc(S(=O)(=O)N(C)C[C@@H]2OCCCC[C@@H](C)Oc3ccc(NC(=O)Cc4ccccc4)cc3C(=O)N([C@@H](C)CO)C[C@@H]2C)cc1 returned Tgondii IFNg -32.1.
Screening CCN(CC)CCOc1ccc(/C(=C(\Cl)c2ccccc2)c2ccccc2)cc1 returned Tgondii IFNg -80.2*.
Cc1ccc(Nc2nc(C(=O)N(C)Cc3ccccc3)nc3ccccc23)cc1 was read as Tgondii IFNg -77.2*.
For CCOc1ccc(CCNC(=O)c2nc(N3CCCC3)c3ccccc3n2)cc1OCC the results were Tgondii IFNg -62.7.
COc1ccc(CNC(=O)Cn2c(=O)cc(-c3nc(C4CC4)no3)c3ccccc32)cc1 was read as Tgondii IFNg 13.6.
C(=C\c1ccccc1)/CN1CCN(C(c2ccccc2)c2ccccc2)CC1 was read as Tgondii IFNg 13.7.
`COC(=O)c1c(NCc2c(C)noc2C)c2ccccc2[nH]c1=O` gave Tgondii IFNg 13.8.
Screening COC(=O)C(Cc1csc2ccc(Cl)cc12)NC(=O)c1ccc(C(F)(F)F)cc1 (stereo not given) returned Tgondii IFNg 47.1.
CNC(=O)c1cc2c(nc1N(C)C)CCN(S(=O)(=O)C1CC1)CC2 was read as Tgondii IFNg 4.2.
Screening Cc1noc(C)c1NC(=O)Nc1ccc2c(c1)C(=O)N([C@@H](C)CO)C[C@@H](C)[C@H](CN(C)S(=O)(=O)c1cccs1)OCCCC[C@@H](C)O2 returned Tgondii IFNg inactive.
Screening CC(C)c1cc(C(=O)NCc2nc(Cc3cccs3)no2)n(C)n1 returned Tgondii IFNg -82.7*.
`COc1ccc(/C=C2\CC/C(=C\c3ccc(OC)c(OC)c3)C2=O)cc1OC` gave Tgondii IFNg 7.4.
`CC(C)[C@H](CO)Nc1nc(Nc2cccc(Cl)c2)c2ncn(C(C)C)c2n1` gave Tgondii IFNg -73.8*.
For Cn1cc(C[C@H]2[C@H](OCC3CC3)CCN2S(C)(=O)=O)cn1 the results were Tgondii IFNg -6.3.
`COc1cc(OC)c(NC(=O)NCC(c2cccnc2)c2cn(C)c3ccccc23)cc1Cl` (stereo not given) gave Tgondii IFNg inactive.
`COc1c(Cl)cc(Cl)cc1CNCCCN1CCOCC1` gave Tgondii IFNg -26.0.
COc1cc2c(cc1OC)-c1nnc(C)n1C(C)(C)C2 was read as Tgondii IFNg 2.5.
Screening COCCNC(=O)CN1C(=O)CCc2cc(S(=O)(=O)N3CCC(C)CC3)ccc21 returned Tgondii IFNg 27.6.
COc1ccc(-c2nnc3sc(C4COc5ccccc5O4)nn23)cc1OC (stereo not given) was read as Tgondii IFNg -40.7.
Screening Cc1c2c(nn1Cc1ccccc1)NC(=O)CC2c1ccnc(C(C)C)n1 (stereo not given) returned Tgondii IFNg -1.2.
CC(C)OC[C@H]1CCC[C@]12CN(S(=O)(=O)c1cccs1)CCO2 was read as Tgondii IFNg -25.8.
COc1ccc(-c2cnc3c(-c4cccc5ncccc45)cnn3c2)cc1 was read as Tgondii IFNg -23.2.
For Cc1c(C(=O)N2CCCC(c3cnccn3)C2)oc2c(F)cccc12 (stereo not given) the results were Tgondii IFNg -51.2.
COc1cccc2ccc(CN(C)Cc3cc(-c4ccccc4)no3)nc12 was read as Tgondii IFNg 3.5.
Cc1oc(-c2ccc(NC(=O)Cc3ccc(F)cc3)cc2)nc1Cn1cccn1 was read as Tgondii IFNg 11.2.
`CCCS(=O)(=O)Nc1ccc(F)c(C(=O)c2c[nH]c3ncc(-c4ccc(Cl)cc4)cc23)c1F` gave Tgondii IFNg -78.6*.
Screening Cc1cnccc1CN(C)C(=O)c1cn(Cc2ccc(Cl)cc2)nn1 returned Tgondii IFNg -3.0.
Screening CC(C)N(C(=O)NC(=O)c1csnn1)C(C)C returned Tgondii IFNg 12.4.
CS(=O)(=O)CCNCc1ccc(-c2ccc3ncnc(Nc4ccc(OCc5cccc(F)c5)c(Cl)c4)c3c2)o1 was read as Tgondii IFNg -81.3*.
Screening Nc1nc2c(c(=O)[nH]1)CCN(C(=O)[C@@H]1C[C@@H]3C=C[C@H]1C3)C2 returned Tgondii IFNg 1.3.
Screening CCc1nc2cc(NC(=O)c3csc(C(C)=O)c3)ccc2n1C returned Tgondii IFNg 488.2.
For O=C(NC1CC1)c1cc2n(n1)CCCN(C(=O)c1cnn3ccccc13)C2 the results were Tgondii IFNg 2.2.
For O=C(Cc1cccc(F)c1)N1CC[C@H]2[C@@H]1CCN2c1ncccn1 the results were Tgondii IFNg 15.4.
Screening COc1cc([C@@H]2c3cc4c(cc3[C@@H](O[C@@H]3O[C@@H]5CO[C@@H](c6cccs6)O[C@H]5[C@H](O)[C@H]3O)[C@H]3COC(=O)[C@H]23)OCO4)cc(OC)c1O returned Tgondii IFNg -71.2*.
CCCCc1nnc(NC(=O)C2CC(=O)N(CCc3c[nH]c4ccc(OC)cc34)C2)s1 (stereo not given) was read as Tgondii IFNg 68.2.
Screening CC(=O)C(C)(C)OC(=O)NCCc1ccc(Cl)cc1 returned Tgondii IFNg -76.5*.
For CCN1CCO[C@H]2CN(C(=O)c3ccc4[nH]ccc4c3)CC[C@@H]2C1 the results were Tgondii IFNg -5.8.
Cc1cccc(CO[C@@H]2CN(C(=O)CN(C)C)[C@H]3CCCO[C@@H]23)n1 was read as Tgondii IFNg 10.0.
`O=C(c1ccccc1)N1CCc2c([nH]c3ccccc23)C1c1cccnc1` (stereo not given) gave Tgondii IFNg 84.6.
